In PubChem BioAssay:
Where “and” joins values, the source holds several entries; their conditions need not be identical. Equal values may be shown once. More than one record can exist for a structure, and the calls need not agree. Calls of active or inactive are those of the source.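 The calls were made as follows, unless noted: active = thallium flux through the channel raised or lowered by more than 3 SD from vehicle-only wells, actives on both sides; inactive = the rest.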

Legend:
[1] = blockers of polyQ-driven CASP3 activation – cell-based (AID 1583); conditions: polyglutamine-induced caspase-3 activation, cell assay; stronger effect = higher value;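 tested at 10 µM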
[2] = yeast 75Q aggregation reduction – 75Q-TubU reporter (AID 1593); conditions: Yeast 75Q polyglutamine aggregation reporter
[3] = blockers of cytochrome c efflux from mitochondria – biochemical, purified mitochondria (AID 1603); conditions: stronger effect = lower value;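 also: mouse liver mitochondria challenged with calcium chloride; signal normalized to the plate average as 100%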
[4] = polyglutamine aggregate formation blockers (AID 1604); conditions: polyglutamine-induced protein aggregation inhibition assay; stronger effect = higher value; tested at 2.5 µM
[5] = glutamate transport activators, MN-1 cells, MN-1 cell line (AID 1612); conditions: MN-1 motor neuron cells, stronger effect = higher value;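 also: tested at 1 µM final; 0% = mean of DMSO vehicle wells on each plate; positive means more glutamate uptake than control and negative means less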
[6] = signal quenchers or enhancers, Cy5 substrate/SSB – biochemical, NIH Clinical Collection, E. coli SSB, artefact control for HCV NS3 helicase inhibitor project (AID 743268; call rule not given here); conditions: Cy5-oligo bound E. coli SSB, fluorescence interference
[7] = test system: Hepatitis C virus NS3 helicase; assay: blockers of NS3h binding to DNA – biochemical, fluorescence polarization, NIH Clinical Collection, primary screen (AID 743270; call rule not given here); conditions: NS3 helicase binding to Cy5-dT15 DNA, stronger effect = higher value, concentration not given here
[8] = target: Single-stranded DNA-binding protein (Escherichia coli (strain K12)) (UniProt P0AGE0); assay: SSB-ssDNA binding inhibitors – biochemical, fluorescence polarization, NIH Clinical Collection, counter-screen for HCV NS3 helicase inhibitor project (AID 743271; in the data active = inhibition above about 28%); conditions: E. coli SSB-DNA binding, stronger effect = higher value, concentration not given here
[9] = compounds distorting NS3 helicase fluorescence signal – biochemical, NIH Clinical Collection, artefact control for HCV NS3 helicase inhibitor project (AID 743272; call rule not given here;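 also: HCV NS3 helicase with a Cy5 labelled single stranded DNA probe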); conditions: fluorescence interference counterscreen, HCV NS3 helicase assay; stronger effect = lower value
[10] = galactose survival enhancers in mitochondrial complex I cybrids – cell-based, galactose medium, ATP luminescence, primary screen (AID 1645843;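 active = z-score of at least 1.8 in each of two replicates, scored against plate mean and spread of sample wells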;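 also: positive z means more ATP and so rescue of galactose-driven cybrid death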); conditions: complex I mutant cybrid cells, 72 h, stronger effect = higher value
F380Y/beta4 = assay: BK channel mutant inhibitors and activators – cell-based, U2OS BacMam, thallium flux, beta subunits, selectivity assay, profiling panel (AID 1259406); conditions: U2OS BacMam BK variants, at 30 µM;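 also: initial slope of Thallos dye fluorescence rise after thallium is added; log ratio against the mean of 0.3% DMSO vehicle wells on the same plate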
[11] = target: Calcium-activated potassium channel subunit alpha-1 (Homo sapiens) + Leucine-rich repeat-containing protein 26 (Homo sapiens) (UniProt Q12791+Q2I0M4); assay: as above; conditions: U2OS BacMam BK variants, F380Y/Slo1WT/gamma1, at 30 µM
Calcium-activated potassium channel subunit alpha-1 (Homo sapiens) + Leucine-rich repeat-containing protein 26 (Homo sapiens), sequence (Q2I0M4 whole entry, looked up, one chain of several): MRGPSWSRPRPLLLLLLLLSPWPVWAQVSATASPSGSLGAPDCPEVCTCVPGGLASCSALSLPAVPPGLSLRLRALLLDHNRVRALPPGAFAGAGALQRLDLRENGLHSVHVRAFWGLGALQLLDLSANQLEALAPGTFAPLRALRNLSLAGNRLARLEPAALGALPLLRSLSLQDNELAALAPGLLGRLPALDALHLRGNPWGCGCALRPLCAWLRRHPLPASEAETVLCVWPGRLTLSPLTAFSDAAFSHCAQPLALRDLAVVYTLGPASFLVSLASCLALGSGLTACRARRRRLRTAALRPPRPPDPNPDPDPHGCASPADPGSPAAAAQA

R275C = assay: as above; conditions: U2OS BacMam BK variants, at 30 µM
R275C/beta1 = assay: as above; conditions: U2OS BacMam BK variants, at 30 µM
R275C/beta2Delta = assay: as above; conditions: U2OS BacMam BK variants, at 30 µM
R275C/beta4 = assay: as above; conditions: U2OS BacMam BK variants, at 30 µM
R275C/Slo1WT/beta2 = assay: as above; conditions: U2OS BacMam BK variants, at 30 µM
[12] = growth inhibition, single agent or in combination, cell-based, chromothripsis tumors, cisplatin or BGB combos (AID 1671449; in the data active = inhibition above about 80%;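 also: cells exposed for 96 hours; 0% = vehicle DMSO and 100% = killing by high DMSO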); conditions: LFS_MB_P medulloblastoma cells
[13] = growth inhibition, single agent and combos, cell-based, chromothripsis tumors, cisplatin or BGB combos (AID 1671450; in the data active = inhibition above about 80%;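 also: cells exposed to compound for four days; 0% = vehicle DMSO and 100% = cell killing by high DMSO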); conditions: HDN33 neuroblastoma cells, stronger effect = higher value
[14] = growth inhibition, single agents and combos, HTB85, cell-based, BGB or cisplatin IC20 combos, synergistic combos for chromothripsis tumors (AID 1671453; in the data active = inhibition above about 80%;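 also: cells exposed for 96 hours before readout; 0% = vehicle DMSO and 100% = high DMSO killing control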); conditions: HTB85 osteosarcoma cells, drug combinations, stronger effect = higher value

O=C(C1CCCCC1)N1CC(=O)N2CCc3ccccc3C2C1 (configuration not stated)
inhibition [1]: 2.42% | score [2]: 0.82 | cytochrome c release ratio [3]: 0.99 | inhibition of aggregation [4]: 65.4% | glutamate uptake change [5]: 7.89% | fluorescence ratio [6]: 0.91 (inactive) | inhibition [7]: -5.91% (inactive) | inhibition [8]: -2% (inactive) | fluorescence ratio [9]: 0.91 (inactive) | z-score [10]: 1.16 (inactive) and -1.2 (inactive) and 1.07 (inactive) | log fold change Tl+ flux (F380Y/beta4): 0.0341 (inactive) | log fold change Tl+ flux [11]: -0.00263 (inactive) | log fold change Tl+ flux (R275C): -0.0164 (inactive) | log fold change Tl+ flux (R275C/beta1): 0.0419 (inactive) | log fold change Tl+ flux (R275C/beta2Delta): -0.0208 (inactive) | log fold change Tl+ flux (R275C/beta4): 0.0526 (inactive) | log fold change Tl+ flux (R275C/Slo1WT/beta2): 0.0259 (inactive)

CC(COc1ccccc1)N(CCCl)Cc1ccccc1 (configuration not stated)
inhibition [1]: 31.4% | score [2]: 0.5 | cytochrome c release ratio [3]: 4.04 | inhibition of aggregation [4]: 33.3% | glutamate uptake change [5]: 18.7% | fluorescence ratio [6]: 1.06 (inactive) | inhibition [7]: -5% (inactive) | inhibition [8]: -0.48% (inactive) | fluorescence ratio [9]: 0.95 (inactive) | z-score [10]: -0.605 (inactive) and -1.23 (inactive) | log fold change Tl+ flux (F380Y/beta4): -0.0516 (inactive) | log fold change Tl+ flux [11]: -0.0217 (inactive) | log fold change Tl+ flux (R275C): -0.0819 (inactive) | log fold change Tl+ flux (R275C/beta1): 0.0364 (inactive) | log fold change Tl+ flux (R275C/beta2Delta): -0.0434 (inactive) | log fold change Tl+ flux (R275C/beta4): 0.0533 (inactive) | log fold change Tl+ flux (R275C/Slo1WT/beta2): -0.0106 (inactive)

CC1(C)O[C@@H]2[C@@H](CO[C@@]3(COS(N)(=O)=O)OC(C)(C)O[C@@H]23)O1
fluorescence ratio [6]: 1.04 (inactive) | inhibition [7]: -0.4% (inactive) | inhibition [8]: -6.26% (inactive) | fluorescence ratio [9]: 1.02 (inactive) | z-score [10]: -0.1 (inactive) | log fold change Tl+ flux (F380Y/beta4): 0.0387 (inactive) | log fold change Tl+ flux [11]: 0.0353 (inactive) | log fold change Tl+ flux (R275C): -0.04 (inactive) | log fold change Tl+ flux (R275C/beta1): 0.0176 (inactive) | log fold change Tl+ flux (R275C/beta2Delta): 0.0245 (inactive) | log fold change Tl+ flux (R275C/beta4): -0.0182 (inactive) | log fold change Tl+ flux (R275C/Slo1WT/beta2): 0.00527 (inactive)

CC(=O)CC(c1ccccc1)c1c(O)c2ccccc2oc1=O (configuration not stated)
inhibition [1]: 17% | score [2]: 0.72 | cytochrome c release ratio [3]: 1.4 | inhibition of aggregation [4]: 68.5% | glutamate uptake change [5]: -2.55% | fluorescence ratio [6]: 1 (inactive) | inhibition [7]: -2.27% (inactive) | inhibition [8]: -3.53% (inactive) | fluorescence ratio [9]: 0.99 (inactive) | z-score [10]: 2.31 (active) | log fold change Tl+ flux (F380Y/beta4): 0.0212 (inactive) | log fold change Tl+ flux [11]: -0.00524 (inactive) | log fold change Tl+ flux (R275C): 0.00879 (inactive) | log fold change Tl+ flux (R275C/beta1): -0.0262 (inactive) | log fold change Tl+ flux (R275C/beta2Delta): 0.0436 (inactive) | log fold change Tl+ flux (R275C/beta4): -0.00201 (inactive) | log fold change Tl+ flux (R275C/Slo1WT/beta2): 0.0306 (inactive)

CN[C@H]1CC[C@@H](c2ccc(Cl)c(Cl)c2)c2ccccc21
z-score [10]: -1.29 (inactive) and -1.52 (inactive) and -0.69 (inactive) | log fold change Tl+ flux (F380Y/beta4): 1.13 (active) and 1.04 (active) | log fold change Tl+ flux [11]: 0.123 (active) and 0.169 (active) | log fold change Tl+ flux (R275C): -0.288 (active) and -0.259 (active) | log fold change Tl+ flux (R275C/beta1): 0.549 (active) and 0.546 (active) | log fold change Tl+ flux (R275C/beta2Delta): -0.0453 (inactive) and -0.0183 (inactive) | log fold change Tl+ flux (R275C/beta4): 0.997 (active) and 0.996 (active) | log fold change Tl+ flux (R275C/Slo1WT/beta2): 0.019 (inactive) and -0.2 (active)

CCCNCC(O)COc1ccccc1C(=O)CCc1ccccc1 (configuration not stated)
inhibition [1]: -14.1% | score [2]: 1.02 | cytochrome c release ratio [3]: 1.16 | inhibition of aggregation [4]: 21.6% | glutamate uptake change [5]: 9.21% | fluorescence ratio [6]: 1.02 (inactive) | inhibition [7]: -5% (inactive) | inhibition [8]: -2% (inactive) | fluorescence ratio [9]: 0.99 (inactive) | z-score [10]: -1.23 (inactive) and -1.36 (inactive) and -0.68 (inactive) | log fold change Tl+ flux (F380Y/beta4): 0.161 (active) | log fold change Tl+ flux [11]: 0.00467 (inactive) | log fold change Tl+ flux (R275C): 0.00823 (inactive) | log fold change Tl+ flux (R275C/beta1): 0.184 (active) | log fold change Tl+ flux (R275C/beta2Delta): 0.136 (active) | log fold change Tl+ flux (R275C/beta4): 0.153 (active) | log fold change Tl+ flux (R275C/Slo1WT/beta2): 0.0285 (inactive)

Clc1ccc2c(c1)C(N1CCNCC1)=Nc1ccccc1O2
inhibition [1]: 0.62% | score [2]: 1.21 | cytochrome c release ratio [3]: 0.82 | inhibition of aggregation [4]: -0.07% | glutamate uptake change [5]: 35.9% | fluorescence ratio [6]: 0.92 (inactive) | inhibition [7]: -4.09% (inactive) | inhibition [8]: -1.24% (inactive) | fluorescence ratio [9]: 0.96 (inactive) | z-score [10]: -1.01 (inactive) and 0.165 (inactive) and -1.17 (inactive) | log fold change Tl+ flux (F380Y/beta4): 0.0652 (inactive) | log fold change Tl+ flux [11]: -0.0105 (inactive) | log fold change Tl+ flux (R275C): 0.021 (inactive) | log fold change Tl+ flux (R275C/beta1): 0.123 (active) | log fold change Tl+ flux (R275C/beta2Delta): 0.0319 (inactive) | log fold change Tl+ flux (R275C/beta4): 0.0104 (inactive) | log fold change Tl+ flux (R275C/Slo1WT/beta2): 0.0256 (inactive)

CCCCCCNC(=O)n1cc(F)c(=O)[nH]c1=O
fluorescence ratio [6]: 1.03 (inactive) | inhibition [7]: 0.4% (inactive) | inhibition [8]: 1.44% (inactive) | fluorescence ratio [9]: 0.97 (inactive) | z-score [10]: 1.85 (inactive) | inhibition ([12]; at 0.5 µM, stronger effect = higher value): -27.2% (inactive) and -12.2% (inactive) | inhibition ([12]; measured here: combination with BGB IC20, at 0.005 µM): -12% and -29.3% | inhibition ([12]; measured here: combination with BGB IC40, at 0.005 µM): -26.4% and -7.28% | inhibition ([12]; measured here: combination with BGB IC40, at 0.05 µM): -34.3% and -13.5% | inhibition ([12]; measured here: combination with cisplatin, at 0.5 µM, stronger effect = higher value): -48.8% and -55.1% | inhibition ([12]; measured here: combination with cisplatin, at 5 µM, stronger effect = higher value): -34.6% and -25% | inhibition ([13]; BGB combo, at 5 µM): 41.9% and 91.3% | inhibition ([13]; at 0.5 µM): -22% (inactive) and -3.86% (inactive) | inhibition ([13]; cisplatin combo, at 5 µM): 46.1% and 36.7% | inhibition ([13]; measured here: with BGB IC20 combination, at 0.5 µM): -20.7% and 5.65% | inhibition ([13]; measured here: with cisplatin IC20 combination, at 0.5 µM): -11.9% and -1.01% | inhibition ([13]; single agent, at 5 µM): 90.7% and 52% | inhibition ([14]; at 0.5 µM): -3.88% (inactive) and -24.5% (inactive) | inhibition ([14]; measured here: with BGB IC20, at 0.5 µM): -6.6% and -67.2% | inhibition ([14]; measured here: with BGB IC20, at 5 µM): 21% and 3.85% | inhibition ([14]; measured here: with cisplatin IC20, at 0.5 µM): -9.7% and -6.78% | inhibition ([14]; measured here: with cisplatin IC20, at 5 µM): 9.85% and 21% | inhibition ([14]; single agent, at 5 µM): 31.6% and 31.5% | log fold change Tl+ flux (F380Y/beta4): -0.0261 (inactive) | log fold change Tl+ flux [11]: -0.0355 (inactive) | log fold change Tl+ flux (R275C): -0.0237 (inactive) | log fold change Tl+ flux (R275C/beta1): 0.00244 (inactive) | log fold change Tl+ flux (R275C/beta2Delta): -0.0282 (inactive) | log fold change Tl+ flux (R275C/beta4): -0.000915 (inactive) | log fold change Tl+ flux (R275C/Slo1WT/beta2): -0.00804 (inactive)

CCc1cccc2c3c([nH]c12)C(CC)(CC(=O)O)OCC3 (configuration not stated)
inhibition [1]: 10.4% | score [2]: 1.08 | cytochrome c release ratio [3]: 0.88 | inhibition of aggregation [4]: 57.6% | glutamate uptake change [5]: -3.42% | fluorescence ratio [6]: 1.05 (inactive) | inhibition [7]: 4.09% (inactive) | inhibition [8]: -2% (inactive) | fluorescence ratio [9]: 1.02 (inactive) | z-score [10]: 0.63 (inactive) and -0.035 (inactive) | log fold change Tl+ flux (F380Y/beta4): -0.00239 (inactive) | log fold change Tl+ flux [11]: 0.00932 (inactive) | log fold change Tl+ flux (R275C): 0.0181 (inactive) | log fold change Tl+ flux (R275C/beta1): 0.127 (active) | log fold change Tl+ flux (R275C/beta2Delta): 0.0673 (inactive) | log fold change Tl+ flux (R275C/beta4): 0.0823 (inactive) | log fold change Tl+ flux (R275C/Slo1WT/beta2): 0.0472 (inactive)
